Plk1 PBD FP – Plk1 polo box domain binding inhibitors, primary screen, biochemical, fluorescence polarization; actives 0.13% (n = 97,000); Plk1 PBD phosphopeptide binding; inhibition, %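 (tested at about 20 µM)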; in the data active means inhibition above about 34%, passing the limit was not always enough
Target sequence (P53350 whole entry, looked up, the tested form may be a part): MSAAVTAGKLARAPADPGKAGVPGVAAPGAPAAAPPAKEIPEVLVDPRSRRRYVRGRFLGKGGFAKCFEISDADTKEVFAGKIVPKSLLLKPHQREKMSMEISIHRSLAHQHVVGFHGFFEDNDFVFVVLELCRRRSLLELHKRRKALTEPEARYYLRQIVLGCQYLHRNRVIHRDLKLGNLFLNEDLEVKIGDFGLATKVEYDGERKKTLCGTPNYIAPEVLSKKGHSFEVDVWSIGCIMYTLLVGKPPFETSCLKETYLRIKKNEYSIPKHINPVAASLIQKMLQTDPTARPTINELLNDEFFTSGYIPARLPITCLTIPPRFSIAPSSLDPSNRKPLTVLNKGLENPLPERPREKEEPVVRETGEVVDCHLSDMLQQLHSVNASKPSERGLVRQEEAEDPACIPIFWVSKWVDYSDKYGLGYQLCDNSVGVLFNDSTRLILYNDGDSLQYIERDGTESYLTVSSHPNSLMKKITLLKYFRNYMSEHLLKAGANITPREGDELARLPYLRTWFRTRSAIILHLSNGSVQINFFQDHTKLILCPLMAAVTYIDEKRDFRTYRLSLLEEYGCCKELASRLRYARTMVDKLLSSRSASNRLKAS
EphB4 antag – EphB4-ephrin-B2 interaction antagonists, primary screen, biochemical, TNYL-RAW peptide probe, fluorescence polarization; Ephrin type-B receptor 4 (Homo sapiens), P54760; EphB4 LBD / TNYL-RAW-Alexa532 peptide; inhibition, % at 7 µM; actives 0.15% (n = 97,000); AID 720, 2007;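 active means inhibition above the screen-wide mean inhibition plus 3 SD, cut at about 15% in these data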
PLK1 kinase inh – human PLK1 kinase inhibitors, primary screen, biochemical, TR-FRET | recombinant PLK1 kinase, TR-FRET peptide phosphorylation | Serine/threonine-protein kinase PLK1 (Homo sapiens), P53350 | inhibition, % at 10 µM | actives 0.53% (n = 97,000) | AID 619, 2007;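 active means inhibition of 50% or more in the single-concentration screen; inactive means inhibition below 50%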
PTPN22 act – LYP phosphatase activators, primary screen, biochemical, DiFMUP fluorescence, 2 µM | Tyrosine-protein phosphatase non-receptor type 22 (Homo sapiens), Q9Y2R2 | activation, % at 2 µM | AID 697, 2007 | actives 0.11% (n = 96,000) | recombinant LYP; 0 = plate median, 100 = signal doubled;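 active means activation at 2 µM above a set limit, the mean plus 5 SD, cut at about 37% in these data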
PTPN22 inh 2 – PTPN22 phosphatase inhibitors, primary screen, biochemical, DiFMUP fluorescence, 2 µM; Tyrosine-protein phosphatase non-receptor type 22 (Homo sapiens), Q9Y2R2; recombinant LYP catalytic domain; inhibition, % at 2 µM; actives 0.21% (n = 96,000); AID 640, 2007;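 active means inhibition at 2 µM at or above a set limit, the screen mean plus 3 SD, cut at about 24% in these data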
A number is an active result. Sampled rows, rich in hits. Any-hit rate of the full collection: about 1.2%.

`CC(C)c1nc2n[nH]c(N)c2c2c1CCCC2` gave Plk1 PBD FP inactive, EphB4 antag inactive, PLK1 kinase inh 66, PTPN22 act inactive and PTPN22 inh 2 inactive.
Screening CC(=O)Nc1ccc(SCC(=O)OCC(=O)NC(=O)NCc2ccco2)cc1 returned Plk1 PBD FP inactive, EphB4 antag 16, PLK1 kinase inh inactive, PTPN22 act inactive and PTPN22 inh 2 inactive.
For O=C(NCCN1C(=O)C2C3C=CC(C3)C2C1=O)Nc1ccccc1 (stereo unspecified) the results were Plk1 PBD FP inactive, EphB4 antag inactive and PLK1 kinase inh 67.
`COC(=O)COc1cccc2c(=O)n(CC(=O)N3CCCc4ccccc43)ccc12` gave Plk1 PBD FP inactive, EphB4 antag inactive, PLK1 kinase inh inactive, PTPN22 act inactive and PTPN22 inh 2 inactive.
For CC(C)Cc1nc2n[nH]c(N)c2c2c1CCC2 the results were Plk1 PBD FP inactive, EphB4 antag inactive, PLK1 kinase inh 50, PTPN22 act inactive and PTPN22 inh 2 inactive.
Screening Cc1cccc(-n2ccnc2SCC(=O)Nc2nnc(C)s2)c1 returned Plk1 PBD FP inactive, EphB4 antag inactive, PLK1 kinase inh inactive, PTPN22 act inactive and PTPN22 inh 2 inactive.
Screening COc1ccc(NC(=O)NCCN2C(=O)C3C4C=CC(C4)C3C2=O)cc1 (stereo unspecified) returned Plk1 PBD FP inactive, EphB4 antag inactive, PLK1 kinase inh inactive, PTPN22 act inactive and PTPN22 inh 2 inactive.
Screening O=C(O)c1ccccc1SC1CC(=O)N(C2CCCCC2)C1=O (stereo unspecified) returned Plk1 PBD FP inactive, EphB4 antag inactive and PLK1 kinase inh 69.
For O=C(NCCN1C(=O)C2C3C=CC(C3)C2C1=O)NCc1ccccc1 (stereo unspecified) the results were Plk1 PBD FP inactive, EphB4 antag inactive and PLK1 kinase inh 54.
`COc1ccccc1-c1cnnc(N/N=C/c2ccc(-c3cccc(Br)c3)o2)n1` gave Plk1 PBD FP inactive, EphB4 antag inactive, PLK1 kinase inh inactive, PTPN22 act inactive and PTPN22 inh 2 31.
`CCCCCCCCOC(=O)CCn1[nH]c(=O)c2ccccc2c1=O` gave Plk1 PBD FP inactive, EphB4 antag inactive, PLK1 kinase inh inactive, PTPN22 act inactive and PTPN22 inh 2 inactive.
CCCC1C2C(=O)N(c3ccccc3OCC)C(=O)C2ON1c1ccccc1 (stereo unspecified) was read as Plk1 PBD FP inactive, EphB4 antag inactive, PLK1 kinase inh inactive, PTPN22 act inactive and PTPN22 inh 2 inactive.
For Cc1ccc(NC(=O)NCCN2C(=O)C3C4C=CC(C4)C3C2=O)cc1 (stereo unspecified) the results were Plk1 PBD FP inactive, EphB4 antag inactive and PLK1 kinase inh 62.
CC(c1ccccc1)N1C(=O)CC(Sc2ncccc2C(=O)O)C1=O (stereo unspecified) was read as Plk1 PBD FP inactive, EphB4 antag inactive, PLK1 kinase inh inactive, PTPN22 act inactive and PTPN22 inh 2 inactive.
COc1cccc(/C=N/NC(=O)c2ccc(-c3ccccc3)cc2)c1O was read as Plk1 PBD FP inactive, EphB4 antag inactive, PLK1 kinase inh inactive, PTPN22 act inactive and PTPN22 inh 2 28.
For CC(C)(C)n1ncc(Oc2ccc(Oc3cnn(C(C)(C)C)c(=O)c3Cl)cc2)c(Cl)c1=O the results were Plk1 PBD FP inactive, EphB4 antag inactive, PLK1 kinase inh inactive, PTPN22 act inactive and PTPN22 inh 2 inactive.
For O=C(CSCSCC(=O)NCC1CCCO1)NCC1CCCO1 (stereo unspecified) the results were Plk1 PBD FP inactive, EphB4 antag inactive, PLK1 kinase inh inactive, PTPN22 act inactive and PTPN22 inh 2 inactive.
CC(C)Cc1nc2n[nH]c(N)c2c2c1CCCC2 was read as Plk1 PBD FP inactive, EphB4 antag inactive, PLK1 kinase inh 69, PTPN22 act inactive and PTPN22 inh 2 inactive.
CCc1nc2n[nH]c(N)c2c2c1CCCC2 was read as Plk1 PBD FP inactive, EphB4 antag inactive, PLK1 kinase inh inactive, PTPN22 act inactive and PTPN22 inh 2 inactive.
Screening COC(=O)c1sccc1-n1cccc1C(=O)N1CCOCC1 returned Plk1 PBD FP inactive, EphB4 antag inactive, PLK1 kinase inh inactive, PTPN22 act inactive and PTPN22 inh 2 60.
Screening Cc1ccccc1NC(=O)NCCN1C(=O)C2C3C=CC(C3)C2C1=O (stereo unspecified) returned Plk1 PBD FP inactive, EphB4 antag inactive, PLK1 kinase inh inactive, PTPN22 act inactive and PTPN22 inh 2 inactive.
`CC1CC1C(=O)OCC(=O)NC(=O)NCc1ccco1` (stereo unspecified) gave Plk1 PBD FP inactive, EphB4 antag inactive, PLK1 kinase inh inactive, PTPN22 act inactive and PTPN22 inh 2 inactive.
`Cc1nnc(NC(=O)CSc2nccn2C)s1` gave Plk1 PBD FP inactive, EphB4 antag 71, PLK1 kinase inh inactive, PTPN22 act inactive and PTPN22 inh 2 inactive.
`Cc1nc2cc(C(=O)O)ccc2n1-c1ccccc1` gave Plk1 PBD FP inactive, EphB4 antag inactive and PLK1 kinase inh 69.
For CC(C)(Cl)C1Cc2cc3ccc(=O)oc3cc2O1 (stereo unspecified) the results were Plk1 PBD FP inactive, EphB4 antag inactive, PLK1 kinase inh inactive, PTPN22 act inactive and PTPN22 inh 2 inactive.
Screening CCC(C)N(C(=O)CSc1nc(-c2ccccc2)cs1)C1CCS(=O)(=O)C1 (stereo unspecified) returned Plk1 PBD FP inactive, EphB4 antag inactive, PLK1 kinase inh inactive, PTPN22 act inactive and PTPN22 inh 2 inactive.
Screening CCOc1ccc(C(CCc2ccccc2)NC(=O)c2ccccc2OC)cc1OCC (stereo unspecified) returned Plk1 PBD FP inactive, EphB4 antag inactive, PLK1 kinase inh inactive, PTPN22 act inactive and PTPN22 inh 2 inactive.
`COc1cccc(NC(=O)N2CCC(C(N)=O)(N3CCCCC3)CC2)c1` gave Plk1 PBD FP inactive, EphB4 antag inactive, PLK1 kinase inh 66, PTPN22 act inactive and PTPN22 inh 2 inactive.
Cc1cccc(NC(=O)C2CCCN(S(=O)(=O)c3cccc4cccnc34)C2)c1 (stereo unspecified) was read as Plk1 PBD FP inactive, EphB4 antag inactive, PLK1 kinase inh inactive, PTPN22 act inactive and PTPN22 inh 2 inactive.
Screening COc1cccc(OC)c1C(=O)N1CCOCC1 returned Plk1 PBD FP inactive, EphB4 antag inactive, PLK1 kinase inh inactive, PTPN22 act inactive and PTPN22 inh 2 inactive.
CCOc1ccc(C(CCc2ccccc2)NC(=O)c2ccccc2F)cc1OCC (stereo unspecified) was read as Plk1 PBD FP inactive, EphB4 antag 18, PLK1 kinase inh inactive, PTPN22 act inactive and PTPN22 inh 2 inactive.
Screening CCOC(=O)c1cnc(Nc2nc3ccccc3o2)nc1CN1CCN(C)CC1 returned Plk1 PBD FP inactive, EphB4 antag 16, PLK1 kinase inh inactive, PTPN22 act inactive and PTPN22 inh 2 inactive.

Screens as filed in PubChem BioAssay.
